Only some compounds are listed: those with a hit (about 1% of all), similar ones and a draw of the others.
HUVEC tox TNFa – HUVEC cytotoxicity counter-screen, TNF alpha stimulated. HUVEC TNFalpha-stimulated, Hoechst cell count, imaging. cell count reduction, % at 2 µM. hit rate 0.17% among 93,000;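 active = cell count reduction exceeding the screen mean by over 5 SD, scaled to untreated wells per plate, cut at about 78% in these data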;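 note: cells counted after 24 h of TNF alpha exposure following the 1 h pretreatment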
cytoskel mod – modifiers of cytoskeleton assembly. inhibition, % at 2 µM. HUVEC TNFa F-actin phalloidin imaging, high content. hit rate 0.18% among 91,000;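 active = inhibition above the batch mean plus 3 SD and confirmed as a hit by visual image inspection, cut at about 30% in these data, passing the limit was not always enough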
E-sel TNF inh – blocks E-selectin expression induced by TNF alpha. HUVEC TNFa-induced E-selectin immunofluorescence, high content. inhibition, % at 2 µM. hit rate 0.71% among 120,000. AID 1246;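 active = inhibition above the batch mean plus 3 SD, and confirmed as a hit on visual image review, cut at about 43% in these data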;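 note: 0% = TNF-stimulated DMSO wells and 100% = unstimulated control wells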
VCAM1 TNFa inh – reduces TNF alpha induced VCAM1 expression in HUVEC | HUVEC TNFa-induced VCAM-1 immunofluorescence, high-content imaging | inhibition, % at 2 µM | hit rate 0.48% among 95,000 | AID 802;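 active = inhibition above the batch mean plus 3 SD, with images confirmed as a hit by eye, cut at about 37% in these data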;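 note: 0% = TNF-stimulated DMSO wells and 100% = unstimulated control wells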
Starred values were filed as active, the others as inactive; ? = inconclusive; nt = no result given.

SMILES	HUVEC tox TNFa	cytoskel mod	E-sel TNF inh	VCAM1 TNFa inh
COc1ccc(CN2CCCCC2C(=O)Nc2ccc(OC)c(OCC(C)C)c2)cc1OC (stereo unspecified)	-10	7	6	97*
CCCCC(=O)NC(c1ccc([N+](=O)[O-])cc1)c1c(O)ccc2ccccc12 (stereo unspecified)	nt	nt	-1	nt
CC(C)Oc1ccccc1C1CC(=O)Nc2cc3c(cc21)OCO3 (stereo unspecified)	47	-31	nt	85*
CC1(C)Cc2c(oc3ncn4ncnc4c23)CO1	97*	nt	nt	?
COc1ccc(CCNc2nnc(Sc3nnnn3-c3ccccc3)s2)cc1OC	36	9	19	87*
CCCCNC(=O)C1CC(=O)N(c2ccc(OC)cc2)C1c1ccc(OC)cc1 (stereo unspecified)	-5	11	-11	5
CCOC(=O)c1c(NC(=O)COC(=O)c2c(C)noc2C)sc2c1CCC2	1	-5	11	-9
CCCOc1ccc(C(=O)NCC(c2cccs2)N(C)C)cc1 (stereo unspecified)	nt	nt	94*	nt
COc1ccc(-n2c(COc3ccccc3)nnc2SCC(N)=O)cc1	16	5	81*	10
CN(Cc1ccccc1)S(=O)(=O)c1ccc(NC(=S)NC(=O)C2CCCC2)cc1	16	6	-3	48*
COc1cccc(N2C(=O)C3C(C2=O)C2C=CC3C23CC3)c1 (stereo unspecified)	-22	-1	-17	2
CCNC(=O)CCn1nc(-c2ccc(Cl)cc2)c2ccccc2c1=O	96*	-30	nt	84*
NC(=O)CC12CC3CC(C1)CC(CC(N)=O)(C3)C2	-8	7	-10	14
CCOC(=O)C1C(=O)CC(C)(O)C(C(=O)OCC)C1c1ccc(OC)cc1 (stereo unspecified)	28	-26	nt	18
O=C(Oc1ccc(/C=N/O)cc1)c1ccccc1	-16	-16	-20	0
Cc1ccc2cn[nH]c2c1[N+](=O)[O-]	nt	nt	33	nt
COc1cc2c(cc1OC)C(C(=O)N1CCN(c3ccccc3)CC1)C(c1cccs1)N(C)C2=O (stereo unspecified)	-26	-3	0	12
COc1cnn(-c2ccccc2)c(=O)c1SCc1ccc(Cl)c(Cl)c1	-19	16	2	6
Cc1ccc2cccc(Oc3ncnc4scc(-c5ccccc5)c34)c2n1	nt	nt	19	nt
COc1cccc(CNC(=O)C2CCN(S(=O)(=O)N3CCCCC3)CC2)c1	-2	16	0	3
Cc1ccc(C)c(N(CC(=O)NCCSCc2ccco2)S(C)(=O)=O)c1	-20	18	63*	-7
CCOC(=O)c1c(NC(=O)COC)sc2c1CCCC2	-12	-2	53*	20
O=C(Cn1ncc(Cl)c(Cl)c1=O)c1ccc(Cl)cc1	16	-1	28	16
Cc1nn(-c2ccccc2)c2sc(C(=O)O)cc12	nt	nt	97*	nt
O=C(c1cccc(F)c1)N1CCN(S(=O)(=O)c2ccc(C(F)(F)F)cc2)CC1	-8	21	83*	15
SMILES	HUVEC tox TNFa	cytoskel mod	E-sel TNF inh	VCAM1 TNFa inh
CCOC(=O)c1c(NC(=O)CN2CCOCC2)sc(C(=O)NC)c1C	0	-8	-3	3
COc1cccc(C(C#N)N2CCCCC2)c1O (stereo unspecified)	-12	48*	-14	8
Cc1cc(NC(=O)CSc2nc3ccccc3c(=O)n2C2CCCC2)no1	46	14	-2	68*
N=c1c2cn[nH]c2nc(SCC(=O)c2ccc(Br)cc2)n1-c1ccc(Br)cc1	nt	nt	3	nt
O=C(c1cccs1)N1CCN=C1SCc1ccccc1	-2	-16	44*	6
Clc1ccc(-c2nnc3sc(-c4ccc(Br)o4)nn23)cc1	-11	-5	13	1
O=c1c2ccccc2n2c(-c3cccc(F)c3)nnc2n1Cc1ccccc1	nt	nt	74*	nt
O=C(Oc1ccc(/C=N/Nc2ccccc2)cc1)c1ccccc1	-10	4	58*	9
CS(=O)(=O)N(CC(=O)NCc1ccco1)Cc1ccc(Cl)cc1	-8	8	5	19
CCCCOC(=O)C1[C@H]2C(=O)N(CCc3ccccc3)C[C@]23C=C[C@H]1O3 (stereo partly specified)	-12	-10	nt	18
O=C(CC(c1ccccc1)c1ccco1)Nc1nccs1 (stereo unspecified)	nt	nt	-4	nt
Cc1ccc(C(=O)CSc2nnc(COc3ccc(C#N)cc3)n2-c2ccccc2)cc1	8	8	4	96*
CCOC(=O)c1sc2nc(COC(=O)c3c(F)cccc3F)[nH]c(=O)c2c1C	nt	nt	13	nt
CCOC(=O)CSC1=C(C#N)C(c2ccccc2Cl)C(C(=O)OC)C(=O)N1 (stereo unspecified)	-22	nt	nt	-2
Cc1c(NC(=O)c2c(N)n(-c3ccccc3)c3nc4ccccc4nc23)c(=O)n(-c2ccccc2)n1C	nt	nt	77*	nt
Cc1c(NC(=O)COC(=O)c2ccc(S(=O)(=O)N3CCOCC3)cc2)c(=O)n(-c2ccccc2)n1C	nt	nt	22	nt
O=C(NCC1CCCO1)c1cccc(N2C(=O)C3C4C=CC(C4)C3C2=O)c1 (stereo unspecified)	nt	22	-4	-16
O=C(CS(=O)c1ccc(C(F)(F)F)cc1[N+](=O)[O-])Oc1ccccc1 (stereo unspecified)	20	29	84*	88*
CC(C)(C)c1nn2cnnc2n(/N=C/c2cccc3ccccc23)c1=O	nt	nt	-42	nt
CC(C)NC(=O)CCn1nc(-c2ccc(Cl)cc2)c2ccccc2c1=O	nt	nt	0	nt
Cc1cc(NC(=O)NC(=O)c2cccc(OC(F)(F)C(F)F)c2)n[nH]1	12	-8	-14	91*
Cc1ccc(-n2ncc3c(N4CCN(c5ccccc5)CC4)ncnc32)c(C)c1	nt	5	-4	96*
COc1ccc(N=C2SC(C(=O)O)CC(=O)N2C)cc1 (stereo unspecified)	-30	-19	-1	-4
CCOC(=O)c1c(-c2ccccc2)csc1NC(=O)/C(C#N)=C/c1ccc(O)c(OC)c1	nt	nt	-22	nt
COC1(c2ccccc2)NC(=S)NN=C1c1ccccc1 (stereo unspecified)	100*	?	3	?
SMILES	HUVEC tox TNFa	cytoskel mod	E-sel TNF inh	VCAM1 TNFa inh
O=C(Nc1ccccc1)N1CCC(c2ccccc2)C1 (stereo unspecified)	-16	65*	21	7
CCOc1cc(S(=O)(=O)Nc2ccccc2CC)ccc1Cl	79*	-3	1	98*
CN1c2ccccc2C2(C)CCCC3=Cc4cccc([N+](=O)[O-])c4OC312 (stereo unspecified)	nt	nt	69*	nt
CCCCCCc1cc2cc(S(=O)(=O)c3ccc(F)c(Cl)c3)c(=O)oc2cc1O	nt	nt	-41	nt
CCN(CC)C(=O)CN(c1ccc(Cl)cc1)S(=O)(=O)c1ccccc1	100*	?	-12	?
CC(C)CN1C(=O)NC(NS(=O)(=O)c2ccc(N)cc2)(C(F)(F)F)C1=O (stereo unspecified)	nt	nt	14	nt
CN(Cc1ccccc1)C(=O)c1ccccc1NC(=O)c1ccccc1	-7	51*	-44	1
CC(=O)N1CCN(CC(=O)Nc2ccc([N+](=O)[O-])cc2Br)CC1	nt	nt	-12	nt
COc1ccc(C(c2nnnn2Cc2ccccc2)N2CCN(c3nc4ccccc4s3)CC2)cc1 (stereo unspecified)	nt	nt	69*	nt
CC(C)Sc1nnc(CNC(=O)C23CC4CC(CC(C4)C2)C3)n1C1CCCCC1	nt	nt	6	nt
Cc1oc(-c2ccc(Cl)cc2)cc1-c1nn2c(-c3ccoc3C)nnc2s1	nt	0	-18	54*
CCc1cc2c3c(c(=O)oc2cc1O)CCCC3	-23	-1	10	15
O=C(Cn1cnc2ccccc21)OCC(=O)N1CCc2ccccc2C1	nt	nt	-7	nt

Compound activity: PubChem BioAssay, Columbia University Molecular Screening Center
